GDH-TPI inh: GDH-TPI coupling enzyme inhibitors, primary screen, artefact control for M. tuberculosis FBA inhibitor project, biochemical, absorbance, full deck; 360,000 compounds, 1.2% hits; GDH-TPI coupled enzyme counterscreen, NADH absorbance; inhibition, % at 4.8 µM; in the data active = inhibition above about 30%;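 also: 0% = DMSO wells and 100% = wells lacking the enzyme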
Vc quorum ag: inducers of Vibrio cholerae quorum light production without autoinducers, primary screen, BH1578 luxS cqsA deficient, single point; V. cholerae BH1578 lux reporter, luminescence, 6 h; activation, % at 18.7 µM; 350,000 compounds, 0.16% hits; AID 588436, 2011; in the data active = activation mostly above about 9.7%, no sharp cut-off
Mtb UGM inh: M. tuberculosis UGM enzyme inhibitors, primary screen, biochemical, fluorescence polarization, single point. UDP-galactopyranose mutase (Mycobacterium tuberculosis (strain ATCC 25618 / H37Rv)), …. purified UGM, fluorescence polarization probe displacement. inhibition, % at 10 µM. 320,000 compounds, 0.06% hits. AID 504406, 2011; in the data active = inhibition above about 10%, passing the limit was not always enough
RecA splice inh: Mtb RecA intein splicing inhibitors, primary screen, biochemical, fluorescence, HTS; cell-free RecA intein splicing; Protein RecA (Mycobacterium tuberculosis (strain ATCC 25618 / H37Rv)), P9WHJ3; 290,000 compounds, 0.75% hits; inhibition, % (no concentration beside the values); in the data active = inhibition above about 30%;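 also: 0% = vehicle wells and 100% = reference inhibitor control wells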
Rv3671c inh: Rv3671c serine protease inhibitors, primary screen, biochemical, fluorescence polarization, M. tuberculosis H37Rv; P9WHR9; inhibition, % at 5.96 µM; 320,000 compounds, 0.048% hits; in the data active = inhibition above about 38%;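 also: extracellular domain of Rv3671c used as enzyme; 0% = enzyme with DMSO and 100% = no enzyme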
Mtb FBA inh: Mtb FBA enzyme inhibitors, primary screen, biochemical, fluorescence, strain H37Rv | AID 588726, 2011 | inhibition, % at 1 µM | 360,000 compounds, 2.3% hits | Fructose-bisphosphate aldolase (Mycobacterium tuberculosis (strain ATCC 25618 / H37Rv)), … | purified M. tuberculosis FBA, fluorescence read-out; in the data active = inhibition above about 27%;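 also: 0% = vehicle and 100% = reference inhibitor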
Target sequence (P9WQA3 whole entry, looked up): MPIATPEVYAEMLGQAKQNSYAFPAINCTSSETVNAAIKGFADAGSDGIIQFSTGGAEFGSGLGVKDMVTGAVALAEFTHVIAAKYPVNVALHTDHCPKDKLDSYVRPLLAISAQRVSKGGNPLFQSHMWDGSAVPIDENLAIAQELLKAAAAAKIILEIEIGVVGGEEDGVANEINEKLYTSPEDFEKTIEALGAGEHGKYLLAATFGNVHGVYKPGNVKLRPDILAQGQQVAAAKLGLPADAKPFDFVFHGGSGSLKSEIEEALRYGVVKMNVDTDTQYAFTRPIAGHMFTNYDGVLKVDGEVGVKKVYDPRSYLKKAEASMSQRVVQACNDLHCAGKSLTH
The depositor's hits bear a star; i = inactive; / = no result given; + = active, no number. A selection: hits, their analogues and other compounds. The true share with any hit is near 4.1%.

SMILES	GDH-TPI inh	Vc quorum ag	Mtb UGM inh	RecA splice inh	Rv3671c inh	Mtb FBA inh
Nc1c(-c2ccc(Cl)cc2)cnn1-c1cc(C(F)(F)F)cc(C(F)(F)F)c1	8.1	i	-1.9	-0.5	5.8	+
CC(/C=C/c1ccccc1)=N\Nc1nc(-c2ccccc2)cs1	31.6*	-0.2	1.8	-1.2	1.4	1.7
CCOc1ccc(/C=N/Nc2nc(=O)[nH]nc2C)cc1OC	33.5*	i	4.1	-5.6	-3.8	-3.6
COc1ccc2oc(C)c(C(N)=O)c2c1	-4.1	-0.3	-1.6	1.8	2.9	0.1
O=C1CC(C(=O)Nc2ccc(F)cc2)S/C(=N\N=C\c2ccco2)N1 (centres undefined)	33.9*	-0.1	1.3	-0.7	-4.1	1.9
CC1(C)CC(N2CCCCC2)=CC(=[N+]2CCCCC2)C1	90.2*	i	2.7	0.3	-6.2	-4.3
CC(/C=N\NC(=O)CN1CCN(Cc2ccccc2)CC1)=C\c1ccco1	52.9*	i	-1.4	1.7	-11.4	-5.6
COc1ccc(-c2cc3nc[nH]c(=O)c3s2)cc1	31.0*	i	-0.9	0.9	-4.1	+
NS(=O)(=O)c1ccc(N2N=C(c3ccccc3)CC2c2cccc(Cl)c2)cc1 (centres undefined)	18.8	-1.1	/	/	/	178.0*
CCCc1cc(=O)oc2c(CN3CCCC3)c(O)c(Cl)cc12	22.2	-0.2	2.9	-135.5	-4.4	+
Cn1cnc2ncnn2c1=S	8.0	-7.6	/	/	/	1.9
NCCSC1CC(=O)N(c2ccc(Cl)c(Cl)c2)C1=O (centres undefined)	11.4	i	-1.6	0.1	5.4	46.6*
CCCC[N+](CC#CCO)(CC#Cc1ccccc1)CCCC	-17.1	-0.4	1.2	-0.1	-7.0	2.9
CCN(c1ccccc1)S(=O)(=O)c1cc(C(=O)OCC(=O)c2c(N)n(C)c(=O)n(C)c2=O)ccc1C	3.8	1.7	/	/	/	-1.7
COc1ccc(-c2cc(C(=O)OCC(=O)c3c(N)n(C)c(=O)n(C)c3=O)c3ccccc3n2)cc1	-1.9	-1.2	-0.7	-16.9	0.0	9.4
COc1cc2c3nnc(-c4ccc(F)cc4)c-3cn(Cc3cccc(F)c3)c2cc1OC	12.4	/	7.9	-55.1	-14.2	46.0*
CCOc1cc(C(=O)OCc2cc(=O)n3c(C)csc3n2)ccc1OC	6.0	i	-1.8	/	2.2	2.8
N/C(=N\OC(=O)c1ccccc1)C(C(=O)NOC(=O)c1ccccc1)C1CCCCC1 (centres undefined)	8.5	i	/	/	/	-1.0
COc1ccc2cc3cc(C(=O)NCCCN4CCc5ccccc5C4)sc3nc2c1	6.5	-0.3	/	-10.8	-4.2	26.8
CCOc1cc(/C=N/Nc2nc(=O)[nH]nc2C)ccc1O	21.5	-0.8	2.8	-6.0	0.3	-6.0
CCC1(C(=O)NC(=Nc2ccccc2)Nc2ccccc2)CCOC1=O (centres undefined)	13.4	-8.3	/	/	/	3.1
COC(=O)[C@H](C(C)C)N(Cc1ccccc1)S(=O)(=O)CCN1CCN(c2ccccc2)CC1	-2.1	i	/	/	/	6.0
O=C(CSC1=NCCS1)Nc1ccc(S(=O)(=O)N2CCCCCC2)cc1	5.1	i	-2.2	33.0*	-8.7	2.3
N#Cc1c(NC(=O)c2cc(C3CC3)on2)sc2c1CCC2	33.6*	i	3.5	-2.2	1.7	1.2
O=c1c2ccccc2nc(N/N=C/c2ccc(O)cc2)n1O	31.8*	3.3	0.9	-6.8	5.6	4.6
SMILES	GDH-TPI inh	Vc quorum ag	Mtb UGM inh	RecA splice inh	Rv3671c inh	Mtb FBA inh
O=C(O)c1ccc(N/N=C/c2cn(Cc3ccc(F)cc3)c3ccccc23)cc1	44.4*	-0.7	1.4	5.0	14.8	11.6
CN(c1ccccc1)c1ccc(/C=N/N2CCOCC2)cc1	30.9*	1.1	0.3	-6.2	-1.4	-0.2
COc1ccc(-c2nnc(SCC(=O)NC3CC3)o2)cc1	-9.2	0.8	-1.1	/	1.8	2.8
COc1ccccc1CNC(=O)c1cnc2sccn2c1=O	36.5*	-0.3	0.7	0.4	-1.3	0.0
Cc1c(NC(=S)N/N=C/C=C/c2ccc([N+](=O)[O-])cc2)c(=O)n(-c2ccccc2)n1C	31.8*	-0.2	-5.3	3.7	9.8	3.6
COc1ccc(N2C3=C(C(=O)CC(C)(C)C3)C(c3cnn(C)c3)C3=C2CC(C)(C)CC3=O)cc1	3.1	i	3.3	-401.2	-8.8	112.5*
CN(C(=O)c1ccc(C#N)cc1)c1nnc(-c2ccccn2)s1	0.6	-0.2	/	0.6	/	5.0
CC(=O)COc1ccc2c(C)c(C)c(=O)oc2c1	11.8	i	2.0	1.4	3.1	131.3*
CC(=O)Oc1cc(OC(C)=O)c2c(C)cc(=O)oc2c1	10.1	0.8	0.4	-34.0	-1.4	+
CC(C)CN(CC(C)C)C(=O)CN1C(=O)NC2(CCc3ccccc3C2)C1=O (centres undefined)	-2.1	i	1.0	0.5	4.6	0.7
c1cncc(-c2nc(N3CCOCC3)c3ccccc3n2)c1	16.7	-1.8	-1.1	/	-2.6	-2.4
C=CCn1c(=N)c(C(=O)OCC)cc2c(=O)n3cccc(C)c3nc21	/	/	-0.4	/	1.1	/
O=C(COC(=O)c1cc(S(=O)(=O)N2CCCC2)ccc1O)Nc1ccccc1Br	3.5	2.1	-2.2	/	-3.5	9.8
COc1cc(Cn2c3ccc(NC(=O)NCCc4ccccc4)cc3c(=O)n2C)ccc1F	1.8	i	/	/	/	145.1*
CCOC(=O)C1=C(COC(=O)c2ncc(Cl)c(Cl)c2Cl)NC(=O)NC1C (centres undefined)	2.1	3.7	0.2	-1.0	1.0	-3.1
COc1ccc(S(=O)(=O)N2CCCCCC2)cc1NC(=O)CCCOc1ccccc1	-1.8	i	3.0	/	4.2	-0.6
O=C1c2ccccc2NC2CCCCC12 (centres undefined)	8.5	-7.1	-0.3	-0.5	2.9	-0.1
O=C(O)c1ccccc1Sc1ncnc2sccc12	0.0	i	0.3	-2.1	5.0	-1.4
N#Cc1c(N)n(-c2ccc(C(=O)O)cc2)c2nc3ccccc3nc12	20.2	-0.2	0.5	-247.5	-21.1	+
Cn1cc(C(=O)OCC(=O)NC2CCCCC2)c2ccccc21	8.1	1.4	0.0	/	-2.9	4.4
Cc1cc(=O)n2nc(N3CCCC(C(=O)Nc4ccc(C)c(C)c4)C3)sc2n1 (centres undefined)	6.0	i	1.2	-1.1	-7.8	-2.4
C/C(=N\Nc1ccc(C(F)(F)F)cn1)c1ccncc1	56.1*	i	0.0	0.7	-0.6	-2.0
